Screen size: about 310,000 compounds; about 14,000 (4.5%) showed an effect of 50% or more. Effects have a minus sign here. This excerpt belongs to a sample that is enriched for strong results.
The compounds below were run against human ether-à-go-go-related gene (hERG) potassium channel (human, UniProt Q12809) (assay: primary screen, population patch clamp on CHO cells stably expressing hERG; higher = less effect of the substance).
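Also: peak tail current of the secondary pulse compared with the same well before compound.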

Sequence of human ether-à-go-go-related gene (hERG) potassium channel (Q12809 whole entry, looked up): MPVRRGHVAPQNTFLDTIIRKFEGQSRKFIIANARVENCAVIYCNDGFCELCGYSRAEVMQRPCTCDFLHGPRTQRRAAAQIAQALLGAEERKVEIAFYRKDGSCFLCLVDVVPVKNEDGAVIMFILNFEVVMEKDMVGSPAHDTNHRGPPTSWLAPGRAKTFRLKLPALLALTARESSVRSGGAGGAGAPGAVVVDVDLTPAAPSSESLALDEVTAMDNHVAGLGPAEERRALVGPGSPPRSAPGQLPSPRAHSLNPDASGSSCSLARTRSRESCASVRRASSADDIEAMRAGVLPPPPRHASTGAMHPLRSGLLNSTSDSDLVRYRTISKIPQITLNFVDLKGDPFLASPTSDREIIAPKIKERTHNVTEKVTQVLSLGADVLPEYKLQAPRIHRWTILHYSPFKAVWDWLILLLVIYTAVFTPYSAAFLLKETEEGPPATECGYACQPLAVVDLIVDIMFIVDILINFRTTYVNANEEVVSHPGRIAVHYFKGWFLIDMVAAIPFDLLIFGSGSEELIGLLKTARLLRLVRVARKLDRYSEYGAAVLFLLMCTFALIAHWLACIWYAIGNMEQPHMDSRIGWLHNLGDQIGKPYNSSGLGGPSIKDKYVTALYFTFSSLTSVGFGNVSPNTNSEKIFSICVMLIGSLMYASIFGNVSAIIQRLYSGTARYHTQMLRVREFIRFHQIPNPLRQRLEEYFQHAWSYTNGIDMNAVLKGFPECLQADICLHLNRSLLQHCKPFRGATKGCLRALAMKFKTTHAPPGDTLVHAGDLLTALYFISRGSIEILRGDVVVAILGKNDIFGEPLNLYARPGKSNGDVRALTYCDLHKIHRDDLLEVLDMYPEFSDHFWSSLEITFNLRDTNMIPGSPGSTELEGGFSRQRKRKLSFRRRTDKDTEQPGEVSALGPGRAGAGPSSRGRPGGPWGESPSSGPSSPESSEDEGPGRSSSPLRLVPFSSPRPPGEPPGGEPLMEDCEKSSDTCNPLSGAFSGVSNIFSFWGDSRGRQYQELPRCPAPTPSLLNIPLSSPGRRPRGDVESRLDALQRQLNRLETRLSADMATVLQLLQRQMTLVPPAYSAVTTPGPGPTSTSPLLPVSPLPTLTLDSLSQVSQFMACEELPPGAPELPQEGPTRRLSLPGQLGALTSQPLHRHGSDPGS

Compound | hERG current change (%, negative = inhibition) at 10uM [%]
COc1ccc(-c2csc(CCn3nc(C)cc3C)n2)cc1 | 4.1
C#CCOCCOCCOCCNc1nc(N2CCOCC2)nc(N2CCN(C(=O)CCCCCCCCCCNC(=O)[C@H](CO)n3cc(CCCSC)nn3)CC2)n1 | -0.214
CN(C)C(=O)c1cc(C(=O)c2ccc(F)cc2Cl)c[nH]1 | 11.4
Cc1ccc(N2CC(C(=O)N3CCC4(CC3)CC(=O)c3ccccc3O4)CC2=O)cc1C (stereo not drawn) | -71.3
CN(C)S(=O)(=O)NCC1CCCN(Cc2cc3ccccc3s2)C1 (stereo not drawn) | -6.37
Cc1ccc(NC(=O)c2ccc3c(c2)OCO3)cc1Cl | -2.98
Cl.Clc1cccc(-c2ccc(CNCCCN3CCOCC3)o2)c1 | -58.3
Cc1cc(C(F)(F)F)nn1Cc1n[nH]c(=S)n1-c1ccc(Cl)cc1 | 20.3
CCN(CC)CCCn1c2c(c(SCC(=O)Nc3cc(OC)cc(OC)c3)nc1=O)CCC2 | -64.4
COc1cc(O)c(C(CCN2CCCC2)c2ccc(N(C)C)cc2)c(OC)c1 (stereo not drawn) | -10
O=C(CSc1ccccc1)Nc1cc(Cl)ccc1Oc1ccccc1 | -9.05
Cc1ccc(NC(=O)COC(=O)CSCC(=O)Nc2cc(C)on2)c(C)c1 | -17.9
CCN(Cc1nc(-c2cccc(Cl)c2)no1)CC1CCCO1 (stereo not drawn) | 1.7
CC1CN(Cc2ccccc2)c2nc3c(c(=O)n(C)c(=O)n3C)n2C1 (stereo not drawn) | -36.1
CN1CCCN(C(=O)/C=C/c2ccc(F)cc2)CC1 | -23.7
O=C(c1ccc(CS(=O)Cc2ccccc2Cl)o1)N1CCN(c2ccccn2)CC1 (stereo not drawn) | -5.66
Cc1cc(C)c(CN2CCC(N3CCC(C(=O)NCC4CCCO4)CC3)CC2)cc1C (stereo not drawn) | -24.4
COc1ccc(C2NN=C(c3ccc(C)cc3)S2)cc1 (stereo not drawn) | 4.2
O=C(NCc1ccccn1)c1cccc(S(=O)(=O)Nc2ccccc2Cl)c1 | -2.4
O=C(COC(=O)c1cc([N+](=O)[O-])ccc1N1CCOCC1)c1ccccc1Cl | -2.75
COc1ccc2[nH]c3c(c2c1)CCN=C3C | -18.2

Compound | hERG current change (%, negative = inhibition) at 10uM [%]
O=C(O)c1ccccc1-c1ccccc1C(=O)NCc1ccccc1Cl | -37.6
Cn1nc([N+](=O)[O-])nc1Sc1cccc2cccnc12 | 13.9
Cc1cc(N(C)Cc2ccccc2)nc2cc(O)ccc12 | -56.4
CC(NC(=O)CN(C)Cc1ccc(Br)cc1)c1ccccc1 (stereo not drawn) | -19.3
C=CCn1c(=O)c2c(nc3n2CCCN3CCc2ccc(OC)c(OC)c2)n(C)c1=O | -79.6
N#Cc1c(N)nc2c(c1N)CC(COc1ccccc1)O2 (stereo not drawn) | -6.98
OCC1(Cc2ccc(F)cc2)CCCN(Cc2ccc(F)cc2Cl)C1 (stereo not drawn) | -2.59
Cc1ccnc(NS(=O)(=O)c2ccccc2)c1 | 15.2
COc1ccc(/C=C/C2=NC(=C\N(C)C)/C(=O)O2)cc1 | -37.6
CCN(CC(=O)Nc1c(F)cccc1F)C(=O)C1CCN(C(=O)c2ccc(F)cc2)CC1 | 4.59
O=C(CCn1c(=O)oc2ccccc21)NCCCN1CCN(c2ccc(F)cc2)CC1 | -66.2
Cc1c(NP(=O)(c2ccc(Br)cc2)c2ccc(Br)cc2)c(=O)n(-c2ccccc2)n1C | -65.7
Cc1cnc(NC(=O)CN(C)S(=O)(=O)c2ccc(Cl)cc2)s1 | -1.68
Cn1nc(-c2ccccc2)cc1NC(=O)c1cccs1 | 5.18
O=[N+]([O-])c1cccc(S(=O)(=O)Nc2ccc(S(=O)(=O)NCC3CCCO3)cc2)c1 (stereo not drawn) | -0.96
CCN(CC)S(=O)(=O)c1ccc(N2CCOCC2)c(NS(=O)(=O)c2ccc(C(C)C)cc2)c1 | -6.87
O=C(N/N=C/c1ccccc1O)C1CCCC1 | 8.05
COc1ccc([N+](=O)[O-])cc1N(CC(O)CN(C)C)S(=O)(=O)c1ccccc1 (stereo not drawn) | 5.54
CN(CCNC(=O)CN1CCN(Cc2ccccc2Cl)C1=O)Cc1ccccc1 | -30.4
Cc1cc(C)cc(NC(=O)CCCSc2nc3ccccc3[nH]2)c1 | -2.7
CCOC(=O)Cc1c(C)nc2c(-c3ccccc3OC)c(C)nn2c1C | -22.7

Compound | hERG current change (%, negative = inhibition) at 10uM [%]
CC(=O)Nc1ccc(S(=O)(=O)N(CC(=O)Nc2cc(C)on2)Cc2ccc(F)cc2)cc1 | -11.5
CCOC(=O)C1CCN(C(=S)Nc2cc(OC)c(OC)cc2C(=O)OC)CC1 | -10.9
COC(=O)c1ccc(-c2noc(CN(Cc3ccncc3)CC3CCCO3)n2)cc1 (stereo not drawn) | -28.5
COc1nc2ccccc2nc1N1CCN(C)CC1 | -23.9
COc1cc(C(=O)OCCC(C)C)cc(OC)c1O | -1.55
CCOC(=O)C1CCN(S(=O)(=O)c2cccc(-c3cn4cccc(C)c4n3)c2)CC1 | -21.3
N#Cc1ccsc1NC(=O)CN1CCN(S(=O)(=O)c2ccccc2C(F)(F)F)CC1 | -56.9
Cc1ccc(C(=O)O)cc1NC(=S)NCCc1ccccc1 | 0.261
O=C(c1ccc2c3c(cccc13)CC2)C1CCCN(C(=O)c2cccnc2)C1 (stereo not drawn) | -19.4
O=C(Nc1nnc(-c2ccc(Cl)cc2)o1)Nc1ccccc1F | 1.31
COc1ccc(/C=C(\NC(=O)c2ccccc2)C(=O)N/N=C/c2cccnc2)cc1 | -5.03
Cc1cc(Cl)c(OCCCN2CCCCC2)c(Br)c1.O=C(O)C(=O)O | -68.1
C/C(=N\Nc1ccc(S(N)(=O)=O)cc1[N+](=O)[O-])c1cccs1 | 25.7
O=C(NCC1CCCO1)c1ccccc1NS(=O)(=O)c1cccs1 (stereo not drawn) | -5.56
O=C1CCC(c2ccccc2)=NN1 | 9.05
COc1ccc(NC(=O)CSCC(=O)Nc2ccccc2N2CCCC2)cc1 | -7.76
CCCCCCN1C=CC=C/C1=C\C=C(C#N)C#N | -71.1
COc1ccc(C2C=C(c3ccc(Cl)cc3)Nc3nc(NC(C)=O)nn32)cc1 (stereo not drawn) | -39.7
Cc1cccc(NC(=O)/C(=C/c2cccc([N+](=O)[O-])c2)NC(=O)c2cccs2)c1 | 10.2
CCOC(=O)C1=C(C)NC(SC)=C(C#N)C1CC(C)C (stereo not drawn) | -12.3
O=C(O)CC1(CC(=O)Nc2ccc(Cl)cc2C(=O)c2ccccc2)CCCC1 | 6.78

Compound | hERG current change (%, negative = inhibition) at 10uM [%]
CCN(CC(=O)NC(C)(C)C)C(=O)c1ccc(Br)cc1 | 2.64
CCOC(=O)N1CCN(C(=O)C2CC(=O)N(c3ccc(C)cc3)C2)CC1 (stereo not drawn) | -47.9
COc1ccc(N=C2C(=O)N3c4c(cccc42)C(C)=CC3(C)C)cc1 | 9
O=C(NCC1CCCO1)NC1(C(F)(F)F)Oc2ccccc2O1 (stereo not drawn) | 1.63
O=C(Nc1ccccc1F)C1(c2ccccc2)CC1(Cl)Cl (stereo not drawn) | -70
Cc1cc(C)c2nc(C(F)(F)F)c(C#N)c(N)c2c1 | 17.4
COCCNC(=O)c1cccc(OC2CCN(Cc3ccc(OC(F)F)cc3)CC2)c1 | -73.5
Cc1cccc(NC(=O)N2C3CCCC2CC(NC(=O)C(C)(C)C)C3)c1 (stereo not drawn) | 1.47
CCOc1ccc(-c2nnc3n2N=C(c2ccc(OC)cc2)CS3)cc1 | 0.919
COc1ccc(C(=O)C[n+]2ccc3c(c2)nnn3-c2ccccc2)cc1.[Br-] | -60.5
Cc1sc2ncnc(NCCCn3ccnc3)c2c1C | -46.1
O=C(c1cc(-c2ccccc2)nc2ccccc12)N1CCN(C2CCS(=O)(=O)C2)CC1 (stereo not drawn) | -25
CCN(CC)CCn1c2c(c(SCC(=O)Nc3cccc4ccccc34)nc1=O)CCCC2 | -63.8
COC(=O)C1C2C=CC3(CN(c4ccc(Cl)c(F)c4)C(=O)C13)O2 (stereo not drawn) | 4.99
COc1ccc(S(=O)(=O)N2CCC(C(=O)N3CCN(C)CC3)CC2)cc1OC | 17.3
COc1ccc(NC(=O)c2csc3c2CCCCC3)c(OC)c1 | -6.93
CCOC(=O)CNC(=S)N(CCCN1CCCC1)Cc1cccs1 | -53.6
CC(NC(=O)NCCCC(=O)O)(C(F)(F)F)C(F)(F)F | 11.3
CCCc1nnc(SCC(=O)Nc2ccc(OC)cc2)o1 | 28.8
CN(C)CCCn1cnc2c(c1=N)C(c1ccccc1)c1ccc3ccccc3c1O2 (stereo not drawn) | -75.9
COc1ccc(OC)c(NS(=O)(=O)c2ccc3c(c2)n(C)c(=O)n3C)c1 | -5.85

From PMC4336329 (PLoS ONE, 2015)
